Inconclusive results are not listed. Calls of active or inactive are those of the source. Calls come from the whole dose curve; as a rule, active = well fitted inhibition curve with a large enough effect; inconclusive = small, poorly fitted or top-dose-only effect; inactive = no such curve, though single readings can be large or run the other way.
Experiment: InCell qHTS Assay for Inhibitors of the mTORC1 Signaling Pathway in MEF (Tsc2-/-, p53-/-) Cells: Hit Validation;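 note: phospho-S6 Ser235/236 signal normalized to propidium iodide cell count per well; nearly all actives have a fitted effect of over 75% in size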
Conditions: phospho-rpS6 immunofluorescence, 24 h; activity change, negative = inhibition: at 38.3 µM (top of the series)
Potency is the fitted concentration of half-maximal effect.

Row | Compound | activity change, negative = inhibition [%] | Potency
1 | Cc1cccc(N2CCN(C(=O)C3CCN(C(=O)c4cc5sccc5n4C)CC3)CC2C)c1 (configuration not stated) | -100 | –
2 | Cc1cccc(OCc2ccc(-c3nc(C#N)c(NCCN(C)C)o3)o2)c1 | -100 | –
3 | Cc1nc2scc(C)n2c(=O)c1S(=O)(=O)Nc1ccc(N2CCOCC2)c(Cl)c1 | -100 | –
4 | Oc1ccc(NCc2ccc(OCc3ccccc3Cl)cc2)cc1 | -100 | –
5 | Oc1ccccc1Nc1nc(-c2ccccc2)c2cc(Cl)ccc2n1 | -100 | –
6 | CCCCN1C(=O)C(O)(c2c(C)[nH]c3ccccc23)c2cc(Br)ccc21 (configuration not stated) | -21.8 | –
7 | COc1ccc2nc(NC(=O)c3nc(S(=O)(=O)Cc4ccccc4)ncc3Cl)sc2c1 | – | 1.65 µM (active)
8 | CCOc1cc(-c2nnc(SCC(=O)NCc3ccccc3)nc2-c2ccc(OC)c(OCC)c2)ccc1OC | -100 | –
9 | CN(C(=O)CSc1nc2ccc(NC(=O)COc3ccc(F)cc3)cc2s1)c1ccccc1 | -100 | –
10 | Cc1ccc(NC(=O)CCNS(=O)(=O)c2cccc3nonc23)cc1Cl | -100 | –
11 | COc1ccccc1-c1noc(CSc2nc3ccc(C)cc3[nH]2)n1 | -100 | –
12 | Cc1ccc(C)c(N2CCN(CCCNC(=O)c3nnc(Cc4ccc(F)cc4Cl)o3)CC2)c1 | 1.72 | –
13 | COc1cccc(-n2c(-c3ccc(C)cc3)cc3c2CC(C)(C)CC3=O)c1 | -6.41 | –
14 | CC1=Nc2cc(C(=O)NC(C)C)ccc2Sc2ccc(C)cc21 | -100 | –
15 | COc1cc(NC(=O)c2cccc3c2C(=O)N(C2CCCCC2)C3)cc(OC)c1OC | -100 | –
16 | COc1ccc(C(F)(F)F)cc1NC(=O)c1sc2nc(-c3cccs3)ccc2c1N | -11 | –
17 | CCc1cccc(NC(=O)c2oc3ccc4c(c3c2C)C(=O)CC(C)(C)O4)c1 | -100 | –
18 | CC1CCN(S(=O)(=O)c2ccc3nc(Nc4cccc(C(F)(F)F)c4)ccc3c2)CC1 | -100 | –
19 | CCOC(=O)N1CCN(Cc2nc3cc(NC(=O)c4cccc(C)c4)ccc3n2C(C)C)CC1 | -100 | –

Row | Compound | activity change, negative = inhibition [%] | Potency
20 | COc1ccc2c(c1)CC(C(=O)Nc1cc(Cl)ccc1C)CO2 (configuration not stated) | -100 | –
21 | Cc1nn(CC(=O)NCc2ccccc2Cl)c(=O)c2cccn12 | -100 | –
22 | COc1ccc2c(CNCCc3cccs3)c(C(=O)O)n(Cc3ccc(F)cc3Cl)c2c1 | -100 | –
23 | CCOc1ccc(S(=O)(=O)Nc2ccc(OC)c(Cl)c2)c2cccnc12 | -100 | –
24 | CCN1CCOC(=O)C1CC(=O)Nc1cc(C)ccc1OC (configuration not stated) | – | 13.1 µM (active)
25 | CC(C)Oc1cccc(C2CC(=O)Nc3cc4c(cc32)OCO4)c1 (configuration not stated) | -9.58 | –
26 | CCOc1ccccc1NC(=O)CSc1cc(=O)n(CC)c2ccccc12 | -100 | –
27 | Cc1ccc(CS(=O)(=O)c2ncc(Cl)c(C(=O)Nc3nnc(C(C)C)s3)n2)cc1 | – | 6.56 µM (active)
28 | CC(C)OCc1cc(CN2CCN(c3cccc(C(F)(F)F)c3)CC2)c(O)c2ncccc12 | -100 | –
29 | COc1cccc(/C=C(\C#N)c2nc3ccc(C)cc3[nH]2)c1 | -100 | –
30 | CCOc1ccc(NC(=O)N(Cc2c[nH]c3ccccc23)C2CCCCCC2)cc1 | -100 | –
31 | CC(C)CCNC(=O)Nc1ccc2c(c1)N(C)C(=O)c1ccccc1S2 | -100 | –
32 | CCOc1ccc(NC(=O)CN2C(=O)C(c3ccc(Cl)cc3)=NC2(C)C)cc1 | -100 | –
33 | Cc1n[nH]c(C)c1S(=O)(=O)N(CC(=O)Nc1ccc(C(F)(F)F)cc1)c1ccc(C(C)C)cc1 | -23.7 | –
34 | CCNc1nc2c(c(=O)[nH]c(=O)n2C)n1CC(O)COc1ccc(Cl)cc1Cl (configuration not stated) | -100 | –
35 | COc1ccc(C2CC(=O)c3c([nH]c(C(=O)OC4CCCCCC4)c3C)C2)cc1OC (configuration not stated) | -100 | –
36 | COc1ccc(C(C(=O)Nc2ccc(C(C)C)cc2)N(C)C(=O)Cc2cccs2)cc1 (configuration not stated) | -100 | –
37 | COc1ccc(Cn2c(C(=O)O)c(CNCc3ccc(SC)cc3)c3ccc(OC)cc32)cc1 | -100 | –

— PubChem BioAssay AID651791 (National Center for Advancing Translational Sciences (NCATS), 2012)
